Where “and” joins values, the source holds several entries; their conditions need not be identical. Equal values may be shown once. Records with an inconclusive call do not appear. Where a call stands in place of a potency, no number is given. More than one record can exist for a structure, and the calls need not agree. Calls of active or inactive are those of the source. Calls follow the shape of the dose curve; as a rule, active = well fitted cell-killing curve with a large enough effect in the repeat runs; inconclusive = weak or mixed curves, or effect the other way; inactive = no such curve, though single readings can be large or run the other way.
Potency is read from the fitted curve at half-maximal effect.

This assay in a line: qHTS assay to identify small molecule agonists of the farnesoid-X-receptor (FXR) signaling pathway - cell viability counter screen (AID 743218). Also: nearly all actives have a fitted effect of over 45% in size. As to conditions: FXR-bla HEK293T viability, CellTiter-Glo luminescence, 16 h; series mostly up to 62.6 µM. The source says:
U.S. Tox21 Program National Center for Advancing Translational Sciences [NCATS] NIH Chemical Genomics Center [NCGC] U.S. Environmental Protection Agency [EPA] National Institutes of Environmental Health Sciences [NIEHS] National Toxicology Program [NTP] U.S. Food and Drug Administration [FDA] Tox21 Assay Overview: The farnesoid-X-receptor (FXR), a nuclear hormone receptor, is highly expressed in liver, intestine, kidney and adrenal cortex. Natural ligands of FXR are the bile acids (Cholic acid, Chenodeoxy cholic acid etc). FXR is an important regulator of diverse metabolic pathways, including the bile acid homeostasis, lipid and glucose metabolisms. FXR regulates the expression of target genes by binding either as a monomer or as a heterodimer with the retinoid X receptor (RXR). Numerous studies have reported that FXR exerts protective function during cholestasis, diabetes, liver regeneration, and cancer. To identify compounds that activate FXR signaling, GeneBLAzer FXR-UAS-bla HEK 293T cell line (Invitrogen, Carlsbad, CA) containing a beta-lactamase reporter gene under the control of a UAS response element was used to screen the Tox21 10K compound library. The cytotoxicity of the Tox21 compound library against the FXR-bla cell line was tested in parallel by measuring the cell viability using CellTiter-Glo assay in the same wells.
Tox21 Assay Protocol Summary: FXR-bla cells were dispensed at 5000 cells/5uL/well in 1536-well black wall/clear bottom plates using a Multidrop Combi (Thermo Fisher Scientific, Waltham, MA) dispenser. After the assay plates were incubated at 37 C and 5% CO2 for 5 h, 23 nL of compounds dissolved in DMSO, positive controls or DMSO only was transferred to the assay plate by a Pintool station (Kalypsys, San Diego, CA). The assay plates were incubated at 37C for 16 h. After 1 uL of LiveBLAzerTM B/G FRET substrate was added using a Bioraptr Flying Reagent Dispenser (FRD) workstation (Beckman Coulter, Indianapolis, IN), the plates were incubated at room temperature for 2 h, and fluorescence intensity was measured by an Envision plate reader (PerkinElmer, Shelton, CT). For cell viability readout that measures cytotoxicity, 4uL/well of CellTiter-Glo reagent was added into the assay plates using a Bioraptr FRD. After 30 min incubation at room temperature, the luminescence intensity in the plates was measured using a ViewLux plate reader (PerkinElmer).
(In general: qHTS replaces the single test concentration by a dilution series.)
Turning to `Cc1ncc(C[n+]2csc(CCO)c2C)c(N)n1`, the Potency entry is “inactive”.

For the molecule `Oc1cccc(Cl)c1`, the Potency result is “inactive”.

As to `CCOC(=O)c1cn2nc(OP(=S)(OCC)OCC)cc2nc1C`, the Potency result is “inactive”.

`Cc1ccc2c(C)cccc2c1`: the Potency entry was “inactive”.

In the case of `CCCN(CCC)C(=O)Cc1c(-c2ccc(Cl)cc2)nc2ccc(Cl)cn12`, the Potency entry is “inactive”.

On to `CC(C)OC(=O)Cc1ccccc1`, for which the Potency result was “inactive”.

Regarding `C[N+]1(CCF)[C@@H]2CC[C@H]1CC(OC(=O)C(O)(c1ccccc1)c1ccccc1)C2` (stereo not given in full), the Potency result is “inactive”.

Turning to `NP(N)(=O)NC(=O)c1ccc(F)cc1`, the Potency result was “inactive”.

In the case of `Nc1ccc2c(c1)Cc1ccccc1-2`, the Potency entry was “inactive”.

`CCC(C)(C)c1ccc(O)c(C(C)(C)CC)c1`: the Potency result was “inactive and 24.5 µM (active)”.

For the molecule `O=C(O)c1ccc(=O)[nH]c1`, the Potency result is “inactive”.

For `C[CH2][Hg][S]c1ccccc1C(=O)O`, the Potency is 1.55 µM (active) and 2.66 µM (active).

For `CCOC(C(=O)OCCN(C)C)(c1ccccc1)c1ccccc1`, the Potency result was “inactive”.

Consider `CC(C)CCON=O`, for which the Potency entry was “inactive”.

Take `CC1(C)CC(=O)CC(C)(C)N1[O]`: the Potency entry was “inactive”.

Consider `C=C(Cl)Cl`, for which the Potency entry was “inactive”.

For `CCOc1cccc(C2(N3CCN(c4ccccc4)CC3)CCC(C)CC2)c1` (stereo not given), the Potency entry was “inactive”.

On to `CCCCC(CC)CO[N+](=O)[O-]` (stereo not given), for which the Potency entry is “inactive”.

On to `CN1C(=O)CN=C(c2ccccc2)c2cc([N+](=O)[O-])ccc21`, for which the Potency entry is “inactive”.

For the molecule `C#CC(O)(C=CCl)CC` (stereo not given), the Potency entry was “inactive”.

With `CCCCC1C(=O)NC(=O)N(C2CCCCC2)C1=O` (stereo not given), the Potency entry was “inactive”.

For the molecule `CC(C)(C)NCC(O)c1ccccc1Cl` (stereo not given), the Potency result is “inactive”.

Turning to `O=C(O)c1cc(I)cc(I)c1I`, the Potency entry is “inactive”.

On to `C1CCNCC1`, for which the Potency result is “inactive”.

On to `Nc1cccc2ccccc12`, for which the Potency entry was “inactive”.

With `[Cl-].[Cl-].[Hg+2]`, the Potency is 2.74 µM (active) and 9.77 µM (active).

Regarding `COc1ccc2c(c1OC)C(=O)O[C@H]2[C@@H]1c2cc3c(cc2CCN1C)OCO3`, the Potency result was “inactive”.

In the case of `CC(C)CCCCCCCOC(=O)c1ccccc1C(=O)OCCCCCCCC(C)C`, the Potency result is “inactive”.

For `O=C(Cc1ccccc1)OCCc1ccccc1`, the Potency result was “inactive”.

For the molecule `CCSCc1ccccc1OC(=O)NC`, the Potency result is “inactive”.

In the case of `CCC1CCC(=O)O1` (stereo not given), the Potency result is “inactive”.

As to `O=C(O)C(Cl)(Cl)Br`, the Potency result is “inactive”.

For `C=CCc1ccccc1O`, the Potency result was “inactive”.

On to `CCOP(=S)(OCC)Oc1ccc(S(C)=O)cc1` (stereo not given), for which the Potency entry is “inactive”.

Turning to `CCC(C)(C)O`, the Potency entry is “inactive”.

As for `Nc1cc(Cl)cc(C(=O)O)c1Cl`, the Potency entry was “inactive”.

For the molecule `C=CCN1C[C@H](C)N([C@H](c2ccc(C(=O)N(CC)CC)cc2)c2cccc(OC)c2)C[C@H]1C`, the Potency result was “inactive”.

With `C=CCc1ccc(OC(=O)Cc2ccccc2)c(OC)c1`, the Potency entry was “inactive”.

On to `O=C(N[C@H]1CN2CCC1CC2)c1ccc2c(c1)OCCO2`, for which the Potency entry was “inactive”.

On to `Cc1ccc(N)c(C)c1`, for which the Potency entry was “inactive”.

These data come from PubChem BioAssay (Tox21).
